Results reported in PubChem BioAssay (EPA / NIEHS).
Records with an inconclusive call do not appear. The source made the active and inactive calls. The calls were made as follows: active = hit-call score of the fitted dose curve at least 0.9, where 1 is the maximum; inconclusive = response in the unintended direction; inactive = score below 0.9.

Target: Cytochrome P450 3A4 (Homo sapiens) (UniProt P08684)
Experiment: NVS_ADME_hCYP3A4: NovaScreen (NVS) CYP450-related Enzyme Activity (ADME) Assay for human CYP3A4 (AID 2283110)
Method: NVS_ADME_hCYP3A4 is a biochemical, single-readout assay that uses extracted gene-proteins from insect cells in a cell-free assay. Measurements were taken 0.33 hour after chemical dosing in a 96-well plate.NVS_ADME_hCYP3A4 is one of one assay component(s) measured or calculated from the NVS_ADME_hCYP3A4 assay. It is designed to make measurements of enzyme activity, a form of enzyme reporter, as detected with fluorescence intensity signals by Fluorescence technology.Data from the assay component NVS_ADME_hCYP3A4 was analyzed into 1 assay endpoint. This assay endpoint, NVS_ADME_hCYP3A4, was analyzed in the positive analysis fitting direction relative to Acetonitrile as the negative control and baseline of activity. Using a type of enzyme reporter, loss-of-signal activity can be used to understand changes in the enzymatic activity as they relate to the gene CYP3A4. Furthermore, this assay endpoint can be referred to as a primary readout, because this assay has produced multiple assay endpoints where this one serves a enzymatic activity function. To generalize the intended target to other relatable targets, this assay endpoint is annotated to the cyp intended target family, where the subfamily is xenobiotic metabolism.
Binding assays used specific radioligands (tritiated, iodinated) with non-radioactive competitive displacement ligands in agonist or antagonist protocols (as indicated) and various reference compounds and inhibitors to titrate specific binding to receptors and transporters. Most enzyme assays (CYPs, kinases, phosphatases, proteases, HDACs) used recombinant protein and specific substrates (fluorescence mostly, some colorimetric and radioactive) and inhibitors, followed by a biochemical separation of substrate and product. All assays for the biochemical HTS were initially run in duplicate at a single concentration (10 uM for CYP450 assays and 25 uM for all others). […] Each assay was run with positive and negative controls, and concurrent controls on every plate. The follow-up (secondary) screen tested active chemical-pairs in concentration series, as well as a few additional assays not tested in the primary screen, some selected negative inactives, and several cases re-run in the concentration series for confirmatory purposes.

Sequence of Cytochrome P450 3A4 (Homo sapiens) (P08684 whole entry, looked up): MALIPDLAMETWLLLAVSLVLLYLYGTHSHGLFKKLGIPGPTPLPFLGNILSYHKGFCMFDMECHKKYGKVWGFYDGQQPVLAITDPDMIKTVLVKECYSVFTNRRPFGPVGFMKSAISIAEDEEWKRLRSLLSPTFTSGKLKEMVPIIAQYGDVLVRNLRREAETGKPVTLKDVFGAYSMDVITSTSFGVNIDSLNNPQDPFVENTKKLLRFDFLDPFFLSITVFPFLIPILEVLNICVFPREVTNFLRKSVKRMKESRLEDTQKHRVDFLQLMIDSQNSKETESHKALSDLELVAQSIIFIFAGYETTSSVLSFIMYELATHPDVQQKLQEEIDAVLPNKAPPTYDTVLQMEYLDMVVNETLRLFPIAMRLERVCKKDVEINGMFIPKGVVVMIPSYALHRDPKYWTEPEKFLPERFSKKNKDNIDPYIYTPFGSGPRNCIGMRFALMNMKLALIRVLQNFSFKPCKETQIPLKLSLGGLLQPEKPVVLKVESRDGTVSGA

Compound | AC50 | outcome
CCN(CC)C(=O)c1cc(S(=O)(=O)Cc2ccccc2)c(N2CCC(c3ccccc3)CC2)cc1N(CC)CCN(C)C | 4.11 µM (active) | 
CCOC(=O)O[C@H](C)OC(=O)c1ccc2c(c1)cc(C(=O)NC1CCN(C(C)C)CC1)n2Cc1cc(-c2ccc(Cl)s2)on1 | 9.45 µM (active) | 
CCCCCCCCOC(=O)c1cc(O)c(O)c(O)c1 | 15.4 µM (active) | 
NCc1cccc(C2CCN(C(=O)c3ccc(C#Cc4ccccc4F)o3)CC2)c1 | 10 µM (active) | 
Cc1oc2c(NC(=O)c3c(Cl)cccc3Cl)cccc2c1C(C)(C)O | 7.44 µM (active) | 
Cc1occc1C(=O)Nc1ccc(C(=O)N2CCC(F)(F)/C(=C\C(=O)N3CCC(N4CCCCC4)CC3)c3ccccc32)cc1 |  | inactive
CCN(Cc1cccnc1)C(=O)c1cccc(Cl)c1[C@]1(C)C(=O)N(Cc2ccc(OC)cc2OC)c2ccc(Cl)cc21 | 3.58 µM (active) | 
COc1ccc2cc(S(=O)(=O)N[C@H](CC(=O)N[C@H](Cc3ccc(CN4[C@H](C)CCC[C@@H]4C)cc3)C(=O)N(C)C(C)C)c3ccc4c(c3)OCO4)ccc2c1 | 0.861 µM (active) | 
CN(C)C(=O)C1(N2CCCCC2)CCN(CC[C@@]2(c3ccc(Cl)c(Cl)c3)CN(C(=O)c3ccccc3)CCO2)CC1 | 0.586 µM (active) | 
CCCOC(=O)c1cc(O)c(O)c(O)c1 |  | inactive
CC[C@H](NC(=O)c1cc(F)ccc1NS(=O)(=O)c1cccc2cccnc12)c1ccccc1 |  | inactive
O=C1c2ccccc2C(=O)N1CCc1noc(-c2ccc(CN3CCCCCC3)s2)n1 |  | inactive
